Each compound was assayed against AMP-activated protein kinase, AMPK (Homo sapiens) (UniProt P54646+O43741+P54619+Q9UGJ0+Q9Y478+Q13131+Q9UGI9) (assay: AMP-dependent Kinase enzyme assay. An in vitro enzyme assay that detects ADP turnover that is directly proportional to AMPK activity. This uses naive AMPK that is activated during the assay with MK-8722). Conditions: 30 µM.
Format: functional
Parameters: scale not given: direction of the effect not stated beside the values

| Structure (SMILES) | Percent Effect [%] |
| --- | --- |
| CC(=O)NCCNC(=O)NCc1ccc(-n2ccc(C(F)(F)F)n2)cc1 | -0.713 |
| CCC(=O)Nc1ccc(F)cc1OC | -10.1 |
| Cc1cc(-c2cnc(N3CCSCC3)nc2C(C)C)on1 | 16 |
| CC(C)(C)c1noc(CCCC(=O)N2CCNC(=O)C2)n1 | -8.74 |
| Cc1n[nH]c(C)c1CCN(C)c1ccc(-c2nc(C3CC3)no2)cn1 | -6.17 |
| CC(C)C(CNC(=O)CCn1cncn1)N1CCc2ccccc2C1 (stereo not given) | 0.687 |
| CC(=O)Nc1ccc(Oc2cc(C)nc(C3CCCNC3)c2)cc1 (stereo not given) | -6.11 |
| Cc1nccn1[C@@H]1CC[C@@H](N(C)S(=O)(=O)c2ccccc2F)[C@H]1O | 5.86 |
| NC(=O)c1csc(N2C[C@@H](CN3CCC(O)CC3)[C@@H](CO)C2)n1 | -1.72 |
| CN(C(=O)c1ccc(C#N)cc1)c1nnc(C2CCOC2)s1 (stereo not given) | 11.3 |
| CCc1nnc(CNC(=O)CCC2CCCN(C)C2)s1 (stereo not given) | -1.32 |
| CC(C)Cc1cc(CNC(=O)c2ccccc2C2CCNC2)no1 (stereo not given) | 3.3 |
| CC(C)OCCCNC(=O)CN1CCN(c2nccs2)CC1 | 4.26 |
| Cc1ccc(C(C(=O)NC(C)(C)CN2CCCC2)N(C)C)cc1 (stereo not given) | -22.5 |
| Cc1cnn(C2CN(c3ccccc3S(=O)(=O)C(F)(F)F)C2)c1 | 9.6 |
| CN(CCOc1ccccc1F)C1CCOC1=O (stereo not given) | -5.42 |
| O=C1NCCN(C(=O)CCN2CCCO2)C1c1cccc(F)c1 (stereo not given) | -5.73 |
| CC(C)CN1CCC(NC(=O)N(C)Cc2csc3ccccc23)CC1 | 0.225 |
| Cc1ccccc1[C@@H]1CN(CCCS(=O)(=O)N(C)C)C[C@H]1C(=O)O | -1.92 |
| CCCC(=O)NC1CCCN(Cc2cccs2)C1 (stereo not given) | 5.79 |
